Results from PubChem BioAssay (NCATS).
Records with an inconclusive call do not appear. Entries that show only a call come without a potency. Active and inactive are the calls of the source. Unless noted, calls follow the shape of the full dose curve.

Test system: not listed separately
Experiment: Confirmatory qHTS for activators (rescue) of SARS-CoV-2 Cytopathic Effect (CPE) (AID 1508606); also: nearly all actives have a fitted effect of over 70% in size; also: potency is read from the fitted curve at half-maximal effect
Settings: Vero E6 SARS-CoV-2 CPE rescue, viability luminescence; series mostly up to 20 µM
With CC(=O)O/N=C1\C(=O)N(Cc2cc(Cl)ccc2Cl)c2ccc(Cl)cc21 the Potency was 7.94 µM (active). For Cc1cc(CN)cc(C)c1NC(=O)c1ccc(-c2cc(Cl)ccc2Cl)o1, the Potency was 7.94 µM (active). For COc1ccc2cc(-c3cc(-c4cc(Cl)cc(Cl)c4)nn3C(C)c3ccc(C(=O)NCCC(=O)O)cc3)ccc2c1 (stereo unspecified), the Potency was “inactive”. For O=C(O)c1ccc(CCCc2ccc(OCCc3ccc(F)cc3)cc2)o1, the Potency was “inactive”. For CC(=O)O[C@@H]1C[C@H](O)[C@@]23CO[C@H](O)[C@]1(C)C2C[C@@H](O)[C@]1(C)C3C(=O)[C@H](OC(C)=O)[C@@]2(C)[C@H](c3ccoc3)C[C@H]3O[C@]321 (stereo partly specified), the Potency was 1.06 µM (active). In the case of OC1CCC(Oc2cccc3cnc(Nc4ccc5nc[nH]c5c4)nc23)CC1 (stereo unspecified), the Potency is reported as 4.47 µM (active). With COCCN1CCN(Cc2ccc(-c3n[nH]c4c3C(=O)c3c(NC(=O)NN5CCOCC5)cccc3-4)cc2)CC1 the Potency was 2.82 µM (active). With CC(C)c1ccc(NC(=O)C(c2ccccc2)N(C)C(=O)Cc2c[nH]c3ccccc23)cc1 (stereo unspecified) the Potency was 3.55 µM (active). For O=S(=O)(NCC1CC1)c1ccc(Nc2nccc(N3CCCc4cc(O)ccc43)n2)cc1, the Potency was 0.794 µM (active). In the case of COc1cc(N2CCN(C)CC2)ccc1Nc1nccc(-c2cn(C)c3cnccc23)n1, the Potency is reported as 8.91 µM (active). For CC1(C)CCC(C)(C)c2cc(C#Cc3ccc(C(=O)O)cc3)ccc21, the Potency was “inactive”. For COc1ccc(CNC(=O)Nc2ncc([N+](=O)[O-])s2)cc1, the Potency was 7.94 µM (active). For CC(C)(O)CNc1ncc(-c2ccnc(Nc3ccncc3)n2)c(CC2CC2)n1, the Potency was 1.12 µM (active). In the case of C[C@H]1CC[C@@]2(OC1)O[C@H]1CC3[C@@H]4CC[C@@H]5C[C@@H](O[C@@H]6O[C@H](CO)[C@@H](O[C@@H]7O[C@@H](C)[C@H](O)[C@@H](O)[C@H]7O)[C@H](O)[C@H]6O[C@@H]6O[C@H](CO)[C@@H](O)[C@H](O)[C@H]6O)CC[C@]5(C)C4CC[C@]3(C)[C@H]1[C@@H]2C (stereo partly specified), the Potency is reported as “inactive”. With CN(CCCNC(=O)c1ccc2nc3c(c(Cl)c2c1)CCCC3)Cc1ccccc1 the Potency was 7.08 µM (active). For CC(C)C[C@H](NC(=O)[C@H](Cc1ccccc1)NC(=O)OCc1ccccc1)C(=O)C=O, the Potency was 8.91 µM (active). In the case of COc1cc2ncnc(Sc3nnc(C)s3)c2cc1OC, the Potency is reported as 3.98 µM (active). With Cc1cc(C)cc(-c2cnc3cc(Cl)c(-c4cccc(O)c4)cc3c2OCCCN)c1 the Potency was “inactive”. For O=C(O)/C=C/c1ccc(-c2ccc(O)c(C34CC5CC(CC(C5)C3)C4)c2)cc1, the Potency was “inactive”. For Cc1nc(Nc2cnn(C3CCNCC3)c2)nc2c1N(C)C(=O)c1cc3ccccc3cc1N2C, the Potency was 10 µM (active). With COc1ccc(S(=O)(=O)N(CCO)c2ccccc2CN(C)C/C=C/c2ccc(Cl)cc2)cc1 the Potency was 10 µM (active). For Cc1nc2ccc(-n3ncc(C(=O)c4cc5ccccc5[nH]4)c3N)cc2[nH]1, the Potency was “inactive”. In the case of CN(C)C(=O)NC1(c2ccccc2)CCN(CCC[C@]2(c3ccc(Cl)c(Cl)c3)CCCN(C(=O)c3ccccc3)C2)CC1, the Potency is reported as “inactive”. In the case of Nc1nc2c(c(N3CC[C@@H](N)C3)n1)CCCc1ccccc1-2, the Potency is reported as 10 µM (active). For C/C=C(\C)C(=O)O[C@H]1C=C(CO)C(=O)[C@H](OC(C)=O)[C@H]1C(C)C, the Potency was “inactive”. With C[C@@H]1C[C@H](N)C[C@H](c2ccncc2NC(=O)c2ccc(F)c(-c3c(F)cccc3F)n2)C1 the Potency was 8.91 µM (active). In the case of O=S(=O)(c1cccc2ccccc12)n1ccc2ccc(N3CCN4CCCC4C3)cc21 (stereo unspecified), the Potency is reported as 11.2 µM (active). In the case of C(=N\Nc1nc(Nc2ccccc2)nc(N2CCOCC2)n1)/c1c[nH]c2ccccc12, the Potency is reported as 0.0898 µM (active). With c1ccc(-c2cc(CCC3CCNCC3)c3ccccc3n2)cc1 the Potency was “inactive”. With Cn1c(NC[C@@H](N)Cc2ccccc2)nc(-c2ccncc2)c(-c2ccc3ccccc3c2)c1=O the Potency was 6.31 µM (active).

Target: Calcium and integrin-binding protein 1 (Homo sapiens) (UniProt Q99828)
Sequence (Q99828 whole entry, looked up): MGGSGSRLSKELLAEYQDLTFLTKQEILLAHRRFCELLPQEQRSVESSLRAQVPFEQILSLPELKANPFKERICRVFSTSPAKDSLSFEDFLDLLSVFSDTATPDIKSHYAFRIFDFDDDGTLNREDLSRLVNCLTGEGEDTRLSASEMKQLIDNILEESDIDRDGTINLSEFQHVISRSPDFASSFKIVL
Experiment: Primary qHTS for Identification of Calcium Integrin Binding Protein 1 (CIB1) Competitor (AID 1508620; active = well fitted inhibition curve with a large enough effect;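 also: GST tagged CIB1 binding a fluorescein labelled alphaIIb integrin peptide tracer; top concentration of the series differs between compounds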)
Settings: CIB1-GST / FITC-alphaIIb peptide fluorescence polarization; series mostly up to 114 µM
Outline: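 CIB1-GST (1 uM final) and compound incubated 15 min at room temperature before adding FITC-alphaIIb peptide tracer (100 nM final). Competition for binding read by fluorescence polarization (ex 480, em 540) after another 15 min at room temperature.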
For C[n+]1cc(P(=S)(c2ccccc2)c2ccccc2)n2ccccc21, the outcome was “inactive”. In the case of N#Cc1c(-c2cccc(-c3no[n+]([O-])c3C#N)c2)no[n+]1[O-], the outcome is reported as “inactive”. In the case of O=S(=O)(Nc1ccc(-c2ccccc2)cc1)c1ccc(NCc2cccc(Cl)c2O)cc1, the outcome is reported as “inactive”. In the case of Cc1cc(-c2nnc3n2CCCCC3)c(C)n1-c1ccc(C(C)(C)C)cc1, the outcome is reported as “inactive”. For CN1CCN(c2cnc3c(O)ccc(C(=O)O)c3c2)CC1, the outcome was “inactive”. For CCOc1ccc(CCNC(=O)c2cc3sccc3n2Cc2ccc(F)cc2F)cc1OCC, the outcome was “inactive”. For Cc1ccccc1C(=O)N1CCc2cc(N3CCC(NC(=O)Cc4ccccc4)C3)ccc21 (stereo unspecified), the outcome was “inactive”. With Cc1cccc2nc(NC3=NC(c4[nH]ncc4Cl)C4=C(CCCC4=O)N3)oc12 (stereo unspecified) the outcome was “inactive”. For COC(=O)c1nc(-c2cccc3ccccc23)oc1OC, the outcome was “inactive”.

Test system: not listed separately
Experiment: Cytotoxicity counterscreen for inhibitors of SARS-CoV-2 cell entry (AID 1645845); also: nearly all actives have a fitted effect of over 50% in size; also: potency is read from the fitted curve at half-maximal effect
Settings: cell viability (SARS-CoV-2 entry assay cells); series mostly up to 57.1 µM
Outline: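 48 h compound treatment (after 1 h preincubation), HEK293-ACE2 cells, 37 C/5% CO2; ATP luminescence endpoint; normalized to cell wells and media blanks.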
With CC(=O)O/N=C1\C(=O)N(Cc2cc(Cl)ccc2Cl)c2ccc(Cl)cc21 the Potency was “inactive”. With O=C(O)c1ccc(CCCc2ccc(OCCc3ccc(F)cc3)cc2)o1 the Potency was “inactive”. In the case of COc1cc(N2CCN(C)CC2)ccc1Nc1nccc(-c2cn(C)c3cnccc23)n1, the Potency is reported as “inactive”. In the case of CC(C)(O)CNc1ncc(-c2ccnc(Nc3ccncc3)n2)c(CC2CC2)n1, the Potency is reported as 25.1 µM (active). With CC(C)C[C@H](NC(=O)[C@H](Cc1ccccc1)NC(=O)OCc1ccccc1)C(=O)C=O the Potency was “inactive”. In the case of c1ccc(-c2cc(CCC3CCNCC3)c3ccccc3n2)cc1, the Potency is reported as “inactive”. With Cn1c(NC[C@@H](N)Cc2ccccc2)nc(-c2ccncc2)c(-c2ccc3ccccc3c2)c1=O the Potency was “inactive”.
